# About 83,000 compounds went through this panel and 20% of them were active in at least one assay; those are over-represented in the sample as a whole.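 Percent growth is the endpoint: 0 to 100 indicates growth inhibition (40 means 60% inhibition), 0 means no net growth, and negative values indicate cell death.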 Unmarked numbers belong to inactive results. Activity calls are given as the source filed them.
# Tested on: SNB-75 CNS
# Assay: NCI-60 one-dose screen, 48 h (100 = growth as untreated, 0 = no growth, -100 = all killed)
# Conditions: 10 µM unless noted
# Description: Growth inhibition of the SNB-75 human tumor cell line is measured as a screen for anti-cancer activity. Cells are grown in 96 well plates and exposed to the test compound for 48 hours. Compounds are tested at a single concentration, which is 10^-5 M for most compounds. The reported endpoint is percent growth (GI% or GIPRCNT), where numbers from 0 - 100% represent growth inhibition, and numbers from -100% - 0 represent cell death. For example, a value of 40 represents 60% growth inhibition. A value of 0 means no net growth occurred over the course of the experiment. A value of -40 indicates 40% of cells at the beginning of the experiment died by the end of the experiment. A value of -100 means all cells are dead at the end of the experiment.
# NCI-60 Human Tumor Cell Lines Screen was performed using the standard one-dose NCI protocol, which is described in more detail at https://dtp.cancer.gov/discovery_development/nci-60/default.htm.
# Compounds with GIPRCNT values below 10 were considered active. Activity score was based on GIPRCNT using the following formula: […]
# Score is 0 for GIPRCNT values of 100 or above, 50 for GIPRCNT values of 0, and 100 for GIPRCNT values of -100.
row,SMILES,growth
1,COc1ccc(CN2C(=O)C(Cl)=C(Nc3cccc(C(F)(F)F)c3)C2=O)cc1,66.9%
2,CC(C)CCC[C@@H](C)[C@H]1CC[C@H]2[C@@H](Nc3ccc(O)cc3)CCC[C@]12C,75.8%
3,CC(=O)O[C@]1(C(C)=O)CCC2C3C[C@H](C)C4=CC(=O)CC[C@]4(C)C3CC[C@@]21C (stereo not given in full),96%
4,COc1ccc(-c2nc3c(N)c(CO)c(C)nc3o2)cc1,98.9%
5,COc1cc2ncn3c(=O)c4c5c(sc4nc3c2cc1OC)CCCC5,85.1%
6,CC/C=C1/C(=O)C=C[C@@H]1C/C=C\CCCC(=O)O,105%
7,COc1cc(/C=C/C(=O)c2ccc(Nc3nc(Nc4ccc(F)cc4)nc(Nc4ccc(Cl)cc4)n3)cc2)cc(OC)c1OC,0.259% (active)
8,CCc1ccccc1NC(=O)/C(C#N)=C/c1ccc(OC)cc1,99.3%
9,CCN(CC)CCCC(C)Nc1c2ccc(Cl)cc2nc2ccc(O)cc12 (stereo not given),35.3%
10,N#Cc1c(-c2ccccc2)cc(-c2ccc(Nc3nc(Nc4ccc(F)cc4)nc(Nc4ccc(F)cc4)n3)cc2)nc1N,87.1%
11,COc1cc(/C=N/Nc2ncc(-c3cc4cc5c(cc4o3)OCO5)s2)cc(OC)c1OC,72.4%
12,O=C(CC(SCc1ccccc1)c1ccccc1)c1ccccc1 (stereo not given),87.9%
13,O=c1c2cc(F)ccc2sc2c(NCCCN3CCCC3)nc3ccccc3c12,21.5%
14,Cc1cc(/C=C\c2ccc3ccccc3[n+]2C)c(O)c2ncccc12,37.8%
15,O=C(CCc1nnc(CN(c2ccccc2)c2ccccc2)o1)c1nc2ccccc2[nH]1,86.9%
16,O=[N+]([O-])c1ccc(N2c3ccncc3Sc3ccncc32)cc1,98.9%
17,COc1ccc(CNC(=O)C(O)C(Cc2ccccc2)NC(=O)c2[nH]c3ccccc3c(=O)c2C)cc1OC (stereo not given),107%
18,O=C(/C=C/c1ccc(Cl)nc1)c1ccc(Cl)cc1Cl,108%
19,N#Cc1c(N)nn(C(=O)c2ccc(NC(=O)c3ccccn3)cc2)c1-c1ccc(Cl)cc1,27.3%
20,CCCc1cc2c(=O)c(C(=O)OC)c[nH]c2cc1N(CC)CC,104%

row,SMILES,growth
1,CC1=CN2C(=O)C3C4=C(CCCC4)SC3N=C2CN1c1c(C)cccc1C (stereo not given),106%
2,Cc1occc1-c1n[nH]c(=S)n1N1C(=O)CSC1=S,80.9%
3,O=C(/C=C/c1cccc(O)c1)c1cccc(-n2cc(-c3ccc4ccccc4c3)[nH]c2=O)c1,4.8% (active)
4,C=C1C(=O)O[C@H]2[C@H]1CC/C(COC(=O)C(=O)c1c[nH]c3ccccc13)=C\CC[C@@]1(C)O[C@@H]21,-55% (active)
5,COc1cc(C2CC(=O)Nc3c2c(C)nn3-c2nc3ccccc3[nH]2)cc2c1OCC(=O)N2 (stereo not given),19.3%
6,c1ccc(-c2nc([P+](c3ccccc3)(c3ccccc3)c3ccccc3)c(N3CCOCC3)o2)cc1,1.4% (active)
7,O=C1/C(=C2/C=Nc3ccccc32)N(O)c2ccccc21,102%
8,COc1cccc(-c2nn(-c3ccccc3)cc2-c2ccnc(NCCNC(=O)Nc3cccc(C(F)(F)F)c3)c2)c1,46.3%
9,CCN1C(=O)N(CC)C2Nn3c(s/c(=C4\C(=O)N(C)c5ccccc54)c3=O)=NC21 (stereo not given),9.74% (active)
10,COc1cccc(-c2nn(-c3ccccc3)cc2-c2ccnc(NCCCNC(=O)Nc3ccc(Cl)c(Cl)c3)c2)c1,25.4%
11,O=C(NC(Cc1nnc2n(Cc3ccccc3)c(=O)c3c4c(sc3n12)CCCC4)c1ccc(Cl)cc1)c1ccccc1 (stereo not given),73.7%
12,O=C(COc1ccc(/C=C2\Oc3ccccc3C2=O)cc1)c1ccc(Cl)cc1,103%
13,CC(C)(C)CC(C)(C)Nc1c(-c2ccncc2)nc2cnccn12,80.4%
14,COC(=O)c1c2c(c(C)[n+]([O-])c1C)C(=O)C(NCc1ccc(F)c(Cl)c1)=CC2=O,109%
15,COc1cc(-c2nn(-c3ccccc3)cc2-c2ccnc(NCCNS(=O)(=O)c3ccc(Cl)cc3)n2)ccc1Cl,49.1%
16,O=C1/C(=C/c2ccc(Br)cc2)C=C(c2ccccc2)N1CCc1ccccc1,-34.3% (active)
17,CCCCCCCCCCCCCCCCCC1=NCCN1CCOC1=C(Cl)C(=O)c2ccccc2C1=O,87.4%
18,Cc1c(C(=O)N[C@@H](Cc2ccccc2)C(=O)C(=O)NCCc2ccccc2)[nH]c2ccccc2c1=O,88.7%
19,CC/C=C\C[C@H](O)C/C=C1/C(=O)C=C[C@@H]1C/C=C\CCCC(=O)OC,57.8%
20,N#Cc1c(-c2cccc(Cl)c2)cc(-c2cccc(Cl)c2)[nH]c1=O,43%

# — PubChem BioAssay (NCI)
